Hits are enriched below; roughly 2.2% of the tested compounds scored in any of these assays.
IDH1 R132H inh – human IDH1 R132H inhibition. O75874. IDH1-R132H enzyme, NADPH consumption, diaphorase/resazurin fluorescence. Potency, µM (series often up to 76.6 µM), most hits filed as inhibitors. AID 602179. 390,000 compounds, 0.093% hits; note: nearly all actives have a fitted effect of over 65% in size
Target sequence (O75874 whole entry R132H, stated change not applied): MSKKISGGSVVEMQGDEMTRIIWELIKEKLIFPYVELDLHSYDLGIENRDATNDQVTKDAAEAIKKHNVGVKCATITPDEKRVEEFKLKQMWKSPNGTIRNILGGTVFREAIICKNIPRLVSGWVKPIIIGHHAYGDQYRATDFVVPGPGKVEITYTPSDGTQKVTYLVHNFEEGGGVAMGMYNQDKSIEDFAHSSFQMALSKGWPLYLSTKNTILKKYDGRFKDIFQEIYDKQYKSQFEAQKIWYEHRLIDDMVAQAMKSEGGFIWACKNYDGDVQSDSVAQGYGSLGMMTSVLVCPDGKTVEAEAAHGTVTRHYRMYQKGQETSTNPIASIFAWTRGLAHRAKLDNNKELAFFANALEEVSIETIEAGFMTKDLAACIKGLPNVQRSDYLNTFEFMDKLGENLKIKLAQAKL
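IDH1-R132H (0.5 ug/mL) preincubated 30 min with compound, then NADPH (0.016 mM) and alpha-KG (2 mM) added; 80 min at RT, pH 7.5. Remaining NADPH coupled via diaphorase/resazurin to fluorescence (540/590 nm); concentration-response curves normalized to no-enzyme control.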
HepG2 tox – counter-screen for TGF-b inhibitors: cytotoxicity in HepG2 cells | Potency, µM (doses to about 46.1 µM), usual class: cytotoxic | HepG2 CAGA-GFP viability, ATP luminescence, 18 h | 410,000 compounds, 0.76% hits | AID 588856
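HepG2 CAGA-GFP cells (1000/well, DMEM with 1% FBS) received compound, then TGF-beta at 500 pg/mL final, and were incubated 18 hours at 37 degrees C. Viability was read by CellTiter-Glo luminescence. Media-only wells were set as complete cell-killing and DMSO as no toxicity.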
TGFb inhibitor – blocks TGF-b signaling; HepG2 CAGA-GFP TGF-b/SMAD3 reporter, GFP fluorescence, 18 h; TGF-beta stimulated, 500 pg/mL final; Potency, µM (titrated, usually from 46.1 µM), hits mostly inhibitors; 410,000 compounds, 1.2% hits; AID 588855; note: nearly all actives have a fitted effect of over 65% in size
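HEPG2 CAGA-GFP reporter cells (1000/well, DMEM with 1% FBS) received compounds, then recombinant TGF-beta at 500 pg/mL final for 18 hours at 37 degrees C. Per-cell GFP summed per well was normalised to unstimulated and stimulated DMSO controls before curve fitting.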
ATXN2 expr inh – inhibitors of ATXN2 expression. 360,000 compounds, 0.72% hits. Potency, µM (series often up to 57 µM), hits mostly inhibitors. HEK-293 ATXN2-luciferase reporter, luminescence, 24 h. AID 1745845; note: nearly all actives have a fitted effect of over 55% in size
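ATXN2-luciferase reporter cells (luciferase flanked by upstream and downstream ATXN2 gene portions) were treated 24 h at 37 °C with compounds at up to 57 uM. SteadyGlo luminescence gave expression; GF-AFC fluorescence gave viability.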
S2 tox – viability counter-screen for ATXN expression inhibitors; S2 cells (HEK-293 line with an ATXN2-luciferase reporter) viability, CellTiter-Fluor protease fluorescence, 24 h; Potency, µM (titrated, usually from 56.7 µM), usual class: cytotoxic; 400,000 compounds, 0.49% hits; AID 651635; note: nearly all actives have a fitted effect of over 40% in size
LDHA inh – LDHA (human) enzyme inhibition; P00338; purified LDHA, NADH/diaphorase-resazurin fluorescence; stronger effect = lower value; activity change, % (values are at about 110 or 230 µM); 480,000 compounds, 0.15% hits; in the data active = activity change below about -30%; inconclusive = mostly about -25% to -30%
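Human LDH5 at 2 nM final in Tris HCl pH 7.4 with 0.06 mM NADH and 0.2 mM pyruvate, reacted 5 minutes at room temperature. Remaining NADH coupled via diaphorase/resazurin; resorufin fluorescence read at 0 and 20 minutes, normalized to enzyme-free and DMSO wells.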
Large screens that a line does not name were inactive. Unless noted, calls come from the whole dose curve; as a rule, active = well fitted curve in the direction sought with a large enough effect; inconclusive = small, poorly fitted or top-dose-only effect, or another doubt; inactive = no such curve, though single readings can be large; an effect the other way counts as inactive or inconclusive.

COc1ccc(C)cc1NC(C)c1nc(-c2ccco2)no1 (configuration not stated)	none (no result: IDH1 R132H inh, HepG2 tox, TGFb inhibitor, ATXN2 expr inh, S2 tox)
O=C(NCCN1CCC(n2c(=O)[nH]c3ccccc32)CC1)c1ccc(Cl)c(Cl)c1	ATXN2 expr inh 18µM, S2 tox inconclusive (no result: IDH1 R132H inh, HepG2 tox, TGFb inhibitor)
c1ccc(-c2c(-c3ccccc3)n(Cc3ccco3)c3ncnc(NCCCn4ccnc4)c23)cc1	IDH1 R132H inh 29.3µM, HepG2 tox 20µM, TGFb inhibitor inconclusive, ATXN2 expr inh inconclusive (no result: S2 tox)
N=C1C(c2nc3ccccc3[nH]2)=C(O)CN1C1CCCCC1	none
COc1ccc(C(=O)Nc2ccncc2)cc1OC	none
CCc1c(C)nc(SCCOc2ccc(OC)cc2)[nH]c1=O	HepG2 tox 0.316µM
CCc1ccccc1NC(=O)Nc1nnc(N(C)Cc2ccccc2)s1	TGFb inhibitor 13µM (no result: ATXN2 expr inh, S2 tox)
COc1ccc(NC(=S)N=Nc2c(O)[nH]c3ccccc23)cc1	TGFb inhibitor 6.3µM, S2 tox inconclusive (no result: ATXN2 expr inh)
CCCCn1c(/C=N/Nc2nc3ccccc3[nH]2)nc2ccccc21	TGFb inhibitor 11.2µM, ATXN2 expr inh inconclusive, S2 tox inconclusive
O=C(CCCCCCCCC#CI)Oc1ccccc1	none (no result: IDH1 R132H inh, HepG2 tox, TGFb inhibitor, LDHA inh)
CC1=Nc2cc(C(=O)NCCc3ccc(Cl)cc3)ccc2Sc2c(C)ccc(C)c21	TGFb inhibitor 7.94µM, S2 tox inconclusive
c1ccc(Cn2cc(CNc3ccccc3)nn2)cc1	none
CCn1cc(CN2CCN(CCC(C)C)C(CCO)C2)c2ccccc21 (configuration not stated)	HepG2 tox 11.2µM (no result: ATXN2 expr inh)
Cc1ccc(NC(=O)CN2C(=O)N/C(=C/c3cccn3-c3ccc(C(=O)O)cc3)C2=O)cc1	LDHA inh -30.3
Cc1cccc(Nc2nc(N)c([N+](=O)[O-])c(N3CC(C)CC(C)C3)n2)c1 (configuration not stated)	IDH1 R132H inh inconclusive, HepG2 tox 11.2µM, TGFb inhibitor inconclusive, S2 tox inconclusive
COCCn1c(C)cc(C(=O)CSc2nnnn2C2CCCC2)c1C	ATXN2 expr inh 14µM
Cc1ccc(C)c(NC(=O)c2ccc3c(O)c(S(=O)(=O)c4ccc(Cl)cc4)c(=O)[nH]c3c2)c1	none
Cc1cc(O)c(C(C)C)cc1NC(=S)Nc1cc(C(C)C)c(O)cc1C	TGFb inhibitor 10µM, ATXN2 expr inh inconclusive, S2 tox inconclusive
O=C(CSc1ccccc1)N/N=C/c1ccccc1O	ATXN2 expr inh inconclusive, S2 tox inconclusive
Cn1nc([N+](=O)[O-])c(C(C#N)c2ccccn2)c(Cl)c1=O (configuration not stated)	HepG2 tox 13µM, TGFb inhibitor inconclusive, S2 tox inconclusive (no result: ATXN2 expr inh)
COc1nc(-c2ccccc2)nnc1-c1ccccc1	none
Cc1noc(C)c1COc1ccc(C(=O)N2CCC(C)CC2)cc1	none
O=C1CC(c2cccc(O)c2)c2c(nc(SCc3ccccc3F)[nH]c2=O)N1 (configuration not stated)	HepG2 tox 7.1µM
O=C(COC(=O)CNC(=O)c1ccc(Cl)cc1Cl)NCC1CCCO1 (configuration not stated)	none
Cc1ccc(C)c(-c2csc(NC(=O)c3cc(C)on3)n2)c1	none (no result: IDH1 R132H inh, HepG2 tox, TGFb inhibitor, ATXN2 expr inh, S2 tox)
CC(C)CN=C(NS(=O)(=O)c1ccccc1)C(Cl)(Cl)Cl	HepG2 tox 11µM, TGFb inhibitor inconclusive, ATXN2 expr inh inconclusive, S2 tox inconclusive
Cc1cccc(COC[C@H](CC(C)C)N2CCN(C(=O)c3ccc(C(C)(C)C)cc3)CCC2=O)c1	ATXN2 expr inh inconclusive (no result: IDH1 R132H inh, HepG2 tox, TGFb inhibitor, S2 tox)
CC(=O)N1CCCc2cc(S(=O)(=O)N3CCCC(C(=O)N4CCN(c5ccccc5)CC4)C3)ccc21 (configuration not stated)	TGFb inhibitor inconclusive, ATXN2 expr inh inconclusive, S2 tox inconclusive
COc1cc(N=c2ssnc2Cl)c(OC)cc1Cl	IDH1 R132H inh 46µM, TGFb inhibitor inconclusive, ATXN2 expr inh inconclusive, S2 tox inconclusive
CC(C)C[C@@H](COCc1cccc(Cl)c1)N1CCN(C(=O)c2cccc(C(F)(F)F)c2)CCC1=O	S2 tox inconclusive (no result: IDH1 R132H inh, HepG2 tox, TGFb inhibitor)
CN1CCN(C(=O)c2c(NC(=O)c3ccco3)sc3c2CCC(C(C)(C)C)C3)CC1 (configuration not stated)	none
Cc1ccc(NC(=O)CC(=O)Nc2ccc(C)c(C)c2)cc1C	none
COc1cc2c3nnc(-c4ccc(F)cc4)c-3cn(Cc3ccccc3F)c2cc1OC	HepG2 tox 8.91µM, ATXN2 expr inh 20µM
CCOc1ccc(C(O)(CCC(C)C)C(CN2CCOCC2)c2ccccc2)cc1 (configuration not stated)	TGFb inhibitor inconclusive
COc1cccc(N2CCN(C(=O)c3ccc(CS(=O)c4ccccc4Cl)o3)CC2)c1 (configuration not stated)	TGFb inhibitor 11µM
O=C(C1CCCCC1)N(Cc1ccccc1)c1ccccn1	none
CCOc1ccc2cc(S(=O)(=O)N3CCCCC3)ccc2c1	HepG2 tox 17.8µM
Cc1cccc(NC(=O)CN2CCN(C(=O)NCc3ccccc3Cl)CC2)c1C	none (no result: IDH1 R132H inh, HepG2 tox, TGFb inhibitor, ATXN2 expr inh, S2 tox)
Cc1ccc(S(=O)(=O)N2CCOCC2)cc1C(=O)Nc1cccc(C(=O)NC2CC2)c1	none
O=C(C[C@H]1C[C@H](C(=O)N2CCOCC2)[C@@]2(CCC3CCCC3)c3[nH]c4ccc(Cl)cc4c3CCN2C1=O)NCCCn1ccnc1	TGFb inhibitor 11µM, ATXN2 expr inh inconclusive (no result: S2 tox)
O=C(N/N=C/c1ccc(O)cc1)NC12CC3CC(CC(C3)C1)C2	none
O=C(Nc1cccc(-c2nc3ccccc3[nH]2)c1)c1cccc(NC(=O)c2ccco2)c1	TGFb inhibitor inconclusive, ATXN2 expr inh inconclusive, S2 tox 31.6µM
Cc1ccc(S(=O)(=O)N2CCC(C(=O)NCCN3CCCCCC3)CC2)cc1	none
CCOC(=O)Cn1cnc2onc(-c3ccc(F)cc3)c2c1=O	none
COc1ccc2[nH]c3c(c2c1)CCN1C(=O)C(CC(=O)NCC24CC5CC(CC(C5)C2)C4)C[C@H](C(=O)N2CCOCC2)[C@@]31C (some centres not stated)	TGFb inhibitor inconclusive, S2 tox inconclusive
O=C1Nc2cc(C(=O)NCCCN3CCOCC3)ccc2S/C1=C/c1cccc(Cl)c1	none (no result: ATXN2 expr inh)
CCC/C(=C1/c2ccccc2C(=O)N1c1ccccc1)c1ccc2c(c1)OCCO2	TGFb inhibitor inconclusive, S2 tox inconclusive
COc1cc(NS(=O)(=O)c2ccc(NC(=O)c3ccc(OC)c(Br)c3)cc2)nc(OC)n1	LDHA inh -50
CC(C)Cc1ccc(C(C)C(N)=Nc2ccc(O)cc2)cc1 (configuration not stated)	HepG2 tox 16µM, TGFb inhibitor inconclusive, ATXN2 expr inh inconclusive
